Assay results published in article PMC4336329 (PLoS ONE, 2015).
In all, about 310,000 compounds went through this assay and about 14,000 (4.5%) showed an effect of 50% or more. Effects have a minus sign here. The sample as a whole holds a higher share of strong results than the screen did.

molecular target: human ether-à-go-go-related gene (hERG) potassium channel (human, UniProt Q12809); assay: primary screen, population patch clamp on CHO cells stably expressing hERG; higher = less effect of the substance
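Also: peak tail current of the secondary pulse compared with the same well before compound.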

Sequence of human ether-à-go-go-related gene (hERG) potassium channel (Q12809 whole entry, looked up): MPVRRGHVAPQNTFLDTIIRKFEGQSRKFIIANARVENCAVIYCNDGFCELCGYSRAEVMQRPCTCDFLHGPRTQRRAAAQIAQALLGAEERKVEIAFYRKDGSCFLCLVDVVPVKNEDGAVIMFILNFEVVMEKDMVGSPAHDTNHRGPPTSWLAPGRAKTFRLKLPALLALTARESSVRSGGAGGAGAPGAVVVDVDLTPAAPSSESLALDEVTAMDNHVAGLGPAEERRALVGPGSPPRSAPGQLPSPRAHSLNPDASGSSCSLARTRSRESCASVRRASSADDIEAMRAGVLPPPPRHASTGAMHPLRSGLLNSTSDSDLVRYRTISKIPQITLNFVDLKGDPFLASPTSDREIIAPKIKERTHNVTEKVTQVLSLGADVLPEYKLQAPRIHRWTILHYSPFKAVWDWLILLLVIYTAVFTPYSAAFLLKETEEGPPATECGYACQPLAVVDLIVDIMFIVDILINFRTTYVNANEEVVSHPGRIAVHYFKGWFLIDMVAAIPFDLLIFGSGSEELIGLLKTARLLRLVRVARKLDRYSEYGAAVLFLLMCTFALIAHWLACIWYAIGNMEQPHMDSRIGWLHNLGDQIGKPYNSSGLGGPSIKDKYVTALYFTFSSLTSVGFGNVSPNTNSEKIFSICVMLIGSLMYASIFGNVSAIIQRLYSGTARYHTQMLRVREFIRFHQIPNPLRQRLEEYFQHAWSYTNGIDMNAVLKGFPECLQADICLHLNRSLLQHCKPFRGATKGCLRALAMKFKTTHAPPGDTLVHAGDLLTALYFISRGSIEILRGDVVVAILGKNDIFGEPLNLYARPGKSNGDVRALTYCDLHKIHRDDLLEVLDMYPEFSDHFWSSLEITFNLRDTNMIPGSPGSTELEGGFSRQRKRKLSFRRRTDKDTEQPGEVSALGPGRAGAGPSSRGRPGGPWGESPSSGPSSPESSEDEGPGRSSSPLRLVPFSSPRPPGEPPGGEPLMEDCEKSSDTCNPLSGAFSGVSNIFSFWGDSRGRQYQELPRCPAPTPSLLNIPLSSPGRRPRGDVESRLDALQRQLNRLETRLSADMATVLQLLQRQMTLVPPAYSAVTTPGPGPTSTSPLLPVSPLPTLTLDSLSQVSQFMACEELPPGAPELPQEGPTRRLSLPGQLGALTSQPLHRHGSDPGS

SMILES	hERG current change (%, negative = inhibition) at 10uM [%]
Cc1cc(OC(C)C(=O)NC2CCN(Cc3ccccc3)CC2)c2c(C)cc(=O)oc2c1 (stereo not drawn)	-15.2
NS(=O)(=O)c1ccc(CCNC(=O)CN2CCN(c3ccc(F)cc3)CC2)cc1	-18.7
CCOc1ccccc1-c1nc(CN2CCCN(C(=O)c3ccco3)CC2)c(C)o1	9.83
CCn1c(SCC(=O)N/N=C/C(C)=C\c2ccco2)nnc1-c1ccccc1	-39
Cc1nc2ccc(C(=O)N(C)CC3CCCN(CCc4ccc(Cl)cc4)C3)cc2[nH]1 (stereo not drawn)	-61.2
CC(=O)Nc1cccc(NC(=O)CSc2nnc3ccc(-c4ccncc4)nn23)c1	-17.8
Cc1ccccc1OCC(=O)OCC(=O)Nc1cc(C(F)(F)F)ccc1N1CCOCC1	12.9
COc1ccc(N2CCN(C(=O)CNC(=O)c3cccs3)CC2)cc1	10.9
c1ccc(-c2nnc(SCc3nc4ccccc4[nH]3)n2Cc2ccco2)nc1	-8.18
COC(=O)[C@@]1(Cc2ccc(F)cc2)[C@H]2c3cc(C(=O)N(C)C)n(CCSCCO)c3C[C@H]2CN1C(=O)c1ccccc1	-34.4
Cc1cc(Nc2ccccc2)c2c([N+](=O)[O-])ccc(C)c2n1	-24.7
Cc1c(C=C2C(=O)N(C)C(=S)N(C)C2=O)c2ccccc2n1CC(=O)NCC1CCCO1 (stereo not drawn)	4.95
CN(CC(=O)NCc1ccncc1)S(=O)(=O)c1ccc(Br)cc1	-13.4
CCCCCCCCCC[n+]1cccc(C(=O)N(CC)CC)c1.[Br-]	-0.215
O=C(O)c1cccn2c(=O)c3ccccc3nc12	13.1
CCCCNC(=O)O[C@H]1C[C@@H]2CCN3C(=O)CCC[C@H]([C@H]1CC)[C@H]23	-8.19
COC(=O)C1=C(c2ccc(OC(F)(F)F)cc2)C[C@@H]2CC[C@H]1N2C(=O)NCc1cccc2ccccc12	20.4
COCCCN(CC(=O)O)S(=O)(=O)c1cccc(Cl)c1	16.3
Cl.Fc1ccc(Nc2nc(NCc3ccco3)c3ccccc3n2)cc1	-37.2

SMILES	hERG current change (%, negative = inhibition) at 10uM [%]
O=C(NN1CCOCC1)c1cc(-c2ccc(Cl)c(Cl)c2)nc2ccccc12	10.8
Cc1c(Cl)cccc1NC(=O)COC(=O)c1c2c(nc3ccccc13)CCN(Cc1ccccc1)C2	2.82
CC1CCCN(Cc2c(O)ccc3c(=O)c(-c4nc5ccccc5s4)c(N)oc23)C1 (stereo not drawn)	-0.886
N[C@@H](Cc1ccc(O)c(I)c1)C(=O)O	17.6
CNC(=O)c1ccsc1NC(=O)C1CCCN1S(=O)(=O)c1cccs1 (stereo not drawn)	7.6
CC(=O)c1ccc(NC(=O)CSc2nnc3ccc(-c4ccccn4)nn23)cc1	-10.5
COc1ccc(CCN(C)Cc2c(O)ccc3cc(Br)ccc23)cc1OC	-59.5
Cc1ccc(-c2nnc(SCC(=O)Nc3sc(C)c(C)c3C#N)n2C)cc1	-54.1
Cc1ccc(S(=O)(=O)N2CCC(C(=O)Nc3ccccc3N3CCCCC3)CC2)cc1C	-9.46
OCC1(Cc2ccccc2)CCN(Cc2ccc(-c3ccco3)cc2)CC1	-66.6
COc1ccc(-c2nn(CCC#N)cc2C(=O)Nc2ccccc2)cc1OC	-6.03
O=C1CN(C(=O)c2ccccc2[N+](=O)[O-])C(c2ccccc2)c2cc(Br)ccc2N1 (stereo not drawn)	-66.5
CCOC(=O)c1c(C)n(-c2ccccc2)c2ccc(OCCN(C)C)cc12	-10.6
CCOc1ccc(S(=O)(=O)n2ccnc2C)cc1	14.5
O=[N+]([O-])c1ccc(Sc2nccn2Cc2ccccc2)cc1	-59.5
CCCOc1ccccc1-c1nc2n[nH]nc2c(=O)[nH]1	-56.3
COc1cc2nc(N(CCN(C)C)C(=O)c3ccc4ccccc4c3)sc2cc1OC.Cl	-40.8
COc1cc2nc(CN3CCN(C(c4ccccc4)c4ccccc4)CC3)[nH]c(=O)c2cc1OC	1.59
O=C(CSc1ccc2nnc(-c3cccnc3)n2n1)NCC1CCCO1 (stereo not drawn)	-9.66

SMILES	hERG current change (%, negative = inhibition) at 10uM [%]
c1cc2c(cc1-c1[nH]ncc1CN1C[C@H]3CC[C@H]1C3)OCO2	-3.58
CCC(C)C(NC(=O)OCc1ccccc1)C(=O)NCC(c1ccccc1)N(C)C (stereo not drawn)	-7.1
COc1ccc(S(=O)(=O)N2CCCC2C(=O)Nc2ccc(C)cc2)cc1 (stereo not drawn)	-15.3
O=C(CN1CCOCC1)Nc1cc(Cl)ccc1Cl	-32.5
Cc1c(OCC(N)=O)ccc2c(-c3ccccc3)cc(=O)oc12	5.53
CN(C)Cc1nc2ccccc2c(=O)n1Cc1nc(-c2cccc([N+](=O)[O-])c2)cs1	-36.9
O=C(CCN1CCCCC1)N/N=C/c1ccc(Br)cc1	-77.8
COc1ccc(Cl)cc1C(=O)OCC(=O)Nc1cccnc1Cl	15.8
CCOc1ccccc1C(=O)NC1CC2CCCC(C1)N2C1CC1 (stereo not drawn)	-19
COC(=O)[C@@]1(Cc2ccc(F)cc2)[C@H]2c3cc(C(=O)N4CCCC4)n(CCc4ccc(O)c(O)c4)c3C[C@H]2CN1C(=O)c1ccccc1	-15.5
CCOC(=O)CN1C(=O)/C(=C/c2c(F)cccc2Cl)Oc2ccccc21	9.08
COc1ccc(-c2c(C)nc(N)nc2-c2ccc(OCc3ccc(C)cc3)cc2O)cc1OC	4.25
N=c1n(-c2ccccc2)c(O)cc(=O)n1-c1ccccc1	-6.28
COCCCNC(=O)Cn1c(=O)n(Cc2ccccc2Cl)c(=O)c2cc(OC)c(OC)cc21	9.48
COc1ccccc1CCNC(=O)NC1CCCCC1	-12.1
C[n+]1ccc(C(=O)N/N=C/c2ccco2)cc1.[I-]	26.7
Cc1ncc(CN2CCC(CO)(CCc3ccccc3)CC2)s1	-60.4
Cn1c(N2CCN(C(=O)Nc3ccc(F)cc3)CC2)nc2ccccc21	-55.8
CCc1nn(CCCC(=O)NCc2ccco2)c(=O)c2cc3occc3n12	-14
